The nature of assay [1]: inhibitors of TNFa-induced NFkB p65 translocation, primary screen, imaging, HUVEC, MLSMR starter and 10KST1 sets (AID 438).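 Further: compound added about 3h40 before a 20 min TNFalpha stimulation.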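 On inhibition: signal is the nuclear over cytoplasmic p65 intensity ratio per well.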 The note with it: HUVEC TNFa-induced p65 nuclear translocation; cell count: measured here: nuclei count (cytotoxicity indicator), at 2.08 µM; inhibition: at 2 µM, stronger effect = higher value, 0% TNFa-plus-vehicle, 100% no-TNFa wells.
Assay [2] can be described thus: inhibitors of mutant huntingtin aggregation, primary screen, imaging, exon1htt(103Q)mCFP cells, high-content imaging (AID 483;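 active means visual image review flags a hit and inhibition of aggregation exceeds 20%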;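 further: compound exposure lasted 3 days before fixation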;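 on nuclei count: percent of the per-plate median nuclei count of sample wells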). The conditions noted are these: exon1htt(103Q)mCFP cell line, aggregate imaging, at 2 µM; inhibition of aggregation: stronger effect = higher value; nuclei count: measured here: cell count, toxicity.
Assay [3] is described as follows: inhibitors of E-selectin induction by TNFa, primary screen, imaging, HUVEC, immunofluorescence, MLSMR starter and 10KST1 sets (AID 487;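 active means visually confirmed hit in the image check and inhibition above 20%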;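 on inhibition: signal is fraction of cell area covered by stained E-selectin grains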;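 on nuclei count: 100% = median nuclei count of all wells on the same plate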). The note with it: HUVEC TNFalpha-induced E-selectin immunofluorescence imaging, at 2 µM; inhibition: stronger effect = higher value; nuclei count: measured here: cell number, toxicity.
Assay [4] deals with Voltage-gated potassium channel subunit beta-2 (Rattus norvegicus) (UniProt P62483). Nature of the assay: KvBeta enzyme negative modulators, primary screen, biochemical, NADPH fluorescence (AID 622;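 active means fluorescence slope higher than the sample average by over 3 SD, cut at about -0.22 in these data, passing the limit was not always enough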;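 further: slope of raw intensity against log time taken from 70 to 1610 s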). The conditions noted are these: recombinant KvBeta, 4-cyanobenzaldehyde reduction, at 10 µM, stronger effect = higher value.
Chain of Voltage-gated potassium channel subunit beta-2 (Rattus norvegicus) (P62483 whole entry, looked up): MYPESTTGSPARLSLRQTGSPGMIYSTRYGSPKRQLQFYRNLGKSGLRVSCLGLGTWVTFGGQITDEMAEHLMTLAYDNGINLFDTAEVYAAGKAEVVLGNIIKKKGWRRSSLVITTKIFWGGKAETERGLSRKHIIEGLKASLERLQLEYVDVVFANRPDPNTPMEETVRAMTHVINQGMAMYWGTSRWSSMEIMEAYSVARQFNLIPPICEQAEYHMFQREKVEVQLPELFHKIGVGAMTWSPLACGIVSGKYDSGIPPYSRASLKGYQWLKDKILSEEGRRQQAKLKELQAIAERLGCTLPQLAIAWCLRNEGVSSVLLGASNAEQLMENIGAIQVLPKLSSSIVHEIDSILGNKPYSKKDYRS
Assay [5] has the same target. The assay can be described thus: KvBeta positive modulators, primary screen, biochemical, NADPH fluorescence (AID 623;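 active means NADPH fluorescence slope more negative than the mean of all samples by about 3 SD, 99.7% confidence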;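 further: fluorescence intensity change per second fitted from 20 to 320 s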). The conditions noted are these: Recombinant KvBeta, NADPH fluorescence decrease slope, 10 min; at 10 µM; stronger effect = lower value.
In assay [6] the target is Alpha-2C adrenergic receptor (Homo sapiens) (UniProt P18825). Nature of the assay: modulators of alpha2C/GIRK thallium flux, primary screen, cell-based, HEK293 alpha2C/GIRK1/2 (AID 624;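 active means fluorescence slope after compound addition differing from the mean of all screened samples at 99.7% confidence, in either direction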;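 further: slope of fluorescence ratio to pre-addition baseline per second over 15 to 24 s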). The conditions noted are these: thallium flux BTC fluorescence, at 10 µM, actives lie on both sides.
Chain of Alpha-2C adrenergic receptor (Homo sapiens) (P18825 whole entry, looked up): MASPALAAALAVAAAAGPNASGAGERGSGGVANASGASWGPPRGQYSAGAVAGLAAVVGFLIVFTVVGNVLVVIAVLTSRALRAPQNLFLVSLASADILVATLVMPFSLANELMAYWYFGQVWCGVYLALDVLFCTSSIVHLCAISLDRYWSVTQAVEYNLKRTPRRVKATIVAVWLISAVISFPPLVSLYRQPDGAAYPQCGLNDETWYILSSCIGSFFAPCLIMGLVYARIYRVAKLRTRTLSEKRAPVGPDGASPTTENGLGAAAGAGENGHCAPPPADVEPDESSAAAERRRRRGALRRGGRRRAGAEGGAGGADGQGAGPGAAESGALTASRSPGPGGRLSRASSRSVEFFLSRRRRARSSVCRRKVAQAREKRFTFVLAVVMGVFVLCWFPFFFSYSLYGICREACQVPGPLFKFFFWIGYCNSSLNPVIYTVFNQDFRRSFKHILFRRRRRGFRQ
The nature of assay [7]: inhibitors of Sendai virus-induced IRF3 signaling, primary screen, TLR/RLR signaling modifier project, cell-based, Sendai virus stimulus, luciferase, 10K MLSCN set (AID 602276;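 active means inhibition at or above 50% at 10 µM; inactive means inhibition below 50%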;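 further: firefly luciferase from ISG56 promoter only with Renilla not read in this screen; 0% = Sendai virus plus DMSO and 100% = medium plus DMSO without virus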). The conditions noted are these: HEK293 RL24 IRF3 luciferase reporter, at 10 µM, stronger effect = higher value. A general note: A reporter such as luciferase makes a cellular process visible.
Assay [8] in a line: inhibitors of poly I:C-induced TLR3 signaling, primary screen, cell-based, poly I:C stimulus, luciferase, 10K MLSCN set (AID 602277;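 active means inhibition of the reporter signal at or above 50%; inactive means inhibition below 50%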). The conditions noted are these: HEK293-TLR3 RL24 IRF3 luciferase reporter, at 10 µM, stronger effect = higher value.

Activity calls are given as the source filed them.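 How the source made its calls, unless noted: active means inhibition above 20% together with a positive visual image hit; inconclusive means visual image hit but inhibition not above 20%; inactive means no visual image hit.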 Where a SMILES comes first, the peptide text is derived from it. The star is where a group is joined. Boc = CC(C)(C)OC(=O)*

One may read the inhibition as the change of the read-out against control, counted positive when it falls. Regarding `N#CCCN(C(=O)Nc1ccc(Cl)cc1)c1ccccc1`, the cell count in assay [1] turned out to be 355. Besides, the inhibition in assay [1] is -2.1% (inactive); in assay [3], -15.7% (inactive); in assay [7] it was -5.26% (inactive); in assay [8], -52.7% (inactive). For the same molecule, in assay [2], the inhibition of aggregation is -8.5% (inactive). Moreover, the nuclei count in assay [2] stood at 98.6%; in assay [3], 99.7%. Besides, the fluorescence slope in assay [4] is -0.632 (inactive). The NADPH fluorescence slope in assay [5] is 2.2e-05 (inactive). In assay [6], the slope is 0.00361 (inactive).

For the molecule `COC(=O)[C@H](C)NC(=O)Nc1cc(OC)ccc1OC`, in assay [1], the cell count stood at 572. For the same molecule, the inhibition in assay [1] is -15.2% (inactive); in assay [3], -11% (inactive); in assay [7] it was -3.29% (inactive); in assay [8], -52% (inactive). Moreover, in assay [2], the inhibition of aggregation was -17.4% (inactive). The nuclei count was determined as 114% in assay [2] and 103% in assay [3]. Besides, the fluorescence slope in assay [4] was -0.586 (inactive). Further, the NADPH fluorescence slope in assay [5] is 1.8e-05 (inactive). The slope in assay [6] is 0.00542 (inactive).

As for `CC(C)CCNC(=O)C(c1cccs1)N(CC1CCCO1)C(=O)Cn1nnc2ccccc21` (centres undefined), the cell count in assay [1] was 642. Moreover, the inhibition in assay [1] is 8.8% (inactive); in assay [3], -132% (inactive); in assay [7] it was 10.3% (inactive); in assay [8] it was 35.6% (inactive). For the same molecule, the inhibition of aggregation in assay [2] was 3.2% (inactive). Moreover, the nuclei count amounted to 85.4% in assay [2] and 97.1% in assay [3]. For the same molecule, in assay [4], the fluorescence slope was -0.451 (inactive). Moreover, the NADPH fluorescence slope in assay [5] was -5.1e-05 (inactive). For the same molecule, the slope in assay [6] is 0.00299 (inactive).

As for `Cc1cc(C)n(S(=O)(=O)c2cc(C(=O)O)c(Cl)cc2Cl)n1`, the cell count in assay [1] came to 432. The inhibition was -0.5% (inactive) in assay [1], -83.9% (inactive) in assay [3], 13.3% (inactive) in assay [7] and 10.3% (inactive) in assay [8]. Also, the inhibition of aggregation in assay [2] is -10.2% (inactive). Besides, the nuclei count was 110% in assay [2] and 98.4% in assay [3]. In addition, in assay [4], the fluorescence slope was -0.387 (inactive). The NADPH fluorescence slope in assay [5] is 4.4e-06 (inactive). In assay [6], the slope was 0.00497 (inactive).

With `Cc1cccn2c(=O)c3cc(C(=O)NC4CCCC4)c(=N)n(C4CCCC4)c3nc12`, in assay [1], the cell count turned out to be 786. Further, the inhibition in assay [1] was 2.4% (inactive); in assay [3], -189% (inactive); in assay [7] it was 17.5% (inactive); in assay [8], 32.7% (inactive). For the same molecule, the inhibition of aggregation in assay [2] is -58% (inactive). The nuclei count in assay [2] was 107%; in assay [3] it was 126%. Moreover, the fluorescence slope in assay [4] was -0.0946 (inactive). Also, in assay [5], the NADPH fluorescence slope was -1.1e-05 (inactive). The slope in assay [6] is 0.00161 (inactive).

`C=CCn1c(SCC(=O)Nc2ccccc2OC)nnc1-c1ccccn1`: the cell count in assay [1] was found to be 684. The inhibition in assay [1] was 9.1% (inactive); in assay [3] it was -6.9% (inactive); in assay [7], 7.11% (inactive); in assay [8] it was 18.2% (inactive). The inhibition of aggregation in assay [2] is 32.8% (inactive). Further, the results for the nuclei count in assay [2] and in assay [3] were 65.8% and 113%, respectively. In addition, the fluorescence slope in assay [4] was -0.344 (inactive). In assay [5], the NADPH fluorescence slope was -2.6e-05 (inactive). Further, in assay [6], the slope is 0.0051 (inactive).

As for `CC12CN3CC(C)(CN(C1)C3c1ccc(Cl)cc1Cl)C2=O` (centres undefined), the cell count in assay [1] turned out to be 849. The inhibition in assay [1] was -4.6% (inactive); in assay [3] it was -21.6% (inactive); in assay [7], 1.89% (inactive); in assay [8], 28.2% (inactive). In addition, the inhibition of aggregation in assay [2] is -26.4% (inactive). Besides, the nuclei count is 123% in assay [2] and 121% in assay [3]. For the same molecule, the fluorescence slope in assay [4] was -0.557 (inactive). The NADPH fluorescence slope in assay [5] is -1.9e-05 (inactive). For the same molecule, the slope in assay [6] is 0.00699 (inactive).

Regarding `CC(C)Cc1nc2oc3c(N4CCN(CCO)CC4)ncnc3c2c2c1CCCC2`, the cell count in assay [1] is 450. For the same molecule, the inhibition in assay [1] is -11.5% (inactive); in assay [3], 6.5% (inactive); in assay [7], -8.86% (inactive); in assay [8], 31.2% (inactive). Besides, in assay [2], the inhibition of aggregation is -9.1% (inactive). Moreover, the nuclei count in assay [2] was found to be 99.9%; in assay [3], 119%. For the same molecule, the fluorescence slope in assay [4] was -0.475 (inactive). Further, in assay [5], the NADPH fluorescence slope was 4e-05 (inactive). In addition, the slope in assay [6] was 0.00359 (inactive).

As for `N#Cc1c(NC(=O)c2ccc(Br)o2)n(-c2ccccc2)c2nc3ccccc3nc12`, the cell count in assay [1] was found to be 275. The inhibition in assay [1] was -1.4% (inactive); in assay [3], -63.2% (inactive); in assay [7], 19.9% (inactive); in assay [8] it was 18.8% (inactive). The inhibition of aggregation in assay [2] was 14.7% (inactive). Further, the nuclei count in assay [2] was found to be 97.4%; in assay [3], 104%. Moreover, in assay [4], the fluorescence slope was -0.502 (inactive). The NADPH fluorescence slope in assay [5] was -2e-05 (inactive). Further, the slope in assay [6] was 0.0121 (active).

Regarding `C=CCN(C(=O)CNC(=O)c1ccco1)C(C(=O)NC1CCCCC1)c1ccccc1F` (centres undefined), in assay [1], the cell count was 398. In addition, the inhibition was -1.6% (inactive) in assay [1], 5.7% (inactive) in assay [3], -3.24% (inactive) in assay [7] and 10.3% (inactive) in assay [8]. The inhibition of aggregation in assay [2] is 18.6% (inactive). Besides, the figures for the nuclei count in assay [2] and in assay [3] were 106% and 101%, respectively. In addition, in assay [4], the fluorescence slope was -0.612 (inactive). The NADPH fluorescence slope in assay [5] is 1.7e-06 (inactive). For the same molecule, the slope in assay [6] was 0.00581 (inactive).

For `O=C(Nc1ccc(N2CCOCC2)cc1)C1CC1`, the cell count in assay [1] stood at 344. The inhibition in assay [1] is 3.5% (inactive); in assay [3] it was -16.5% (inactive); in assay [7], 6.17% (inactive); in assay [8] it was -13.8% (inactive). Moreover, the inhibition of aggregation in assay [2] was 25% (inactive). In addition, the nuclei count in assay [2] came out at 83.9%; in assay [3], 121%. Also, the fluorescence slope in assay [4] was -0.39 (inactive). Besides, the NADPH fluorescence slope in assay [5] is -2.3e-05 (inactive). Also, in assay [6], the slope is 0.00566 (inactive).

In the case of `CC(C)CC(NC(=O)OC(C)(C)C)C(=O)NC(C(=O)N1CCCC1C(N)=O)C(C)C` (stereo not drawn) (Boc-Leu-Val-Pro-NH2; configuration not given here), in assay [1], the cell count came out at 662. In addition, the inhibition was 8.7% (inactive) in assay [1], 62.5% (inactive) in assay [3], 4.38% (inactive) in assay [7] and 20.6% (inactive) in assay [8]. The inhibition of aggregation in assay [2] is -4% (inactive). Also, the nuclei count came out at 100% in assay [2] and 89.1% in assay [3]. In addition, the fluorescence slope in assay [4] was -0.485 (inactive). In addition, the NADPH fluorescence slope in assay [5] was -2.7e-05 (inactive). The slope in assay [6] was 0.00542 (inactive).

As for `CNC(=O)C1C2C=CC3(O2)C1C(=O)N(C1CC1)C3C(=O)NCc1ccc(OC)cc1` (centres undefined), the cell count in assay [1] came to 199. For the same molecule, the inhibition in assay [1] was 11.8% (inactive); in assay [3], 41.6% (inactive); in assay [7], 14.1% (inactive); in assay [8], 20.2% (inactive). Besides, in assay [2], the inhibition of aggregation is -5.5% (inactive). For the same molecule, the nuclei count came to 102% in assay [2] and 98.4% in assay [3]. Also, the fluorescence slope in assay [4] was -0.533 (inactive). In addition, the NADPH fluorescence slope in assay [5] is -3.2e-05 (inactive). The slope in assay [6] is 0.00639 (inactive).

Turning to `O=C(Nc1ccc2c(c1)OCO2)c1ccc(CN2CCOCC2)cc1`, the cell count in assay [1] stood at 361. The inhibition in assay [1] was -5.1% (inactive); in assay [3], -117% (inactive); in assay [7] it was -25.7% (inactive); in assay [8] it was -76.1% (inactive). The inhibition of aggregation in assay [2] is -32% (inactive). Moreover, the nuclei count stood at 110% in assay [2] and 122% in assay [3]. In addition, in assay [4], the fluorescence slope is -0.491 (inactive). Also, the NADPH fluorescence slope in assay [5] is -3.3e-05 (inactive). Also, the slope in assay [6] is 0.00498 (inactive).

Values taken from PubChem BioAssay.
